The values that follow come from ChEMBL document CHEMBL3988442, “University of Dundee, Small-Polar-MMV Screening Library” (2021).

In the test the target is AMP-activated protein kinase, AMPK (Homo sapiens) (UniProt P54646+O43741+P54619+Q9UGJ0+Q9Y478+Q13131+Q9UGI9). Kind of test: AMP-dependent Kinase enzyme assay. An in vitro enzyme assay that detects ADP turnover that is directly proportional to AMPK activity. This uses naive AMPK that is activated during the assay with MK-8722. The test is classed as functional. Also on record: scale not given: direction of the effect not stated beside the values. The conditions noted are these: 30 µM.
For `CC(C)(C)c1cc(CNC(=O)c2cc(COc3ccccc3)[nH]n2)[nH]n1`, the Percent Effect came out at 17.9%.
In the case of `COc1cccnc1NC(=O)COC1CCCC1` it was 8.7%; in that of `O=C(CCn1cnnn1)N1CCCC(CO)(CCc2ccccc2)C1` (stereo not given), 6.31%.
With `Cc1nc(S(=O)(=O)N2CCCCc3ccccc32)cn1C`, the Percent Effect is 0.965%.
For the compound `Cc1ccc(-n2cc(C(=O)NCc3nnc4n3CCCCC4)nn2)cc1`, the Percent Effect turned out to be 5.45%.
In the case of `Fc1cccc(CN2CCC[C@H](Cn3nnc(-c4ccccn4)n3)C2)c1` it was 9.12%; in that of `COc1ccc2c(c1)CCCN(CC(=O)NCC1CCCO1)C2` (stereo not given), -4.46%.
To `Cc1cnc(Nc2cccc(C3CCCN3Cc3cn(C)nc3C)n2)s1` (stereo not given) belongs 21.4%; to `CN1CCN(CCOc2ccc(NC(=O)c3ccncc3)cc2)CC1`, 0.498%.
In the case of `Cn1ccnc1CNCCNc1ncc(Cl)cc1Cl` it was -1.1%.
For the compound `COc1ccccc1CN1CCC(c2nccc(C)n2)C1` (stereo not given), the Percent Effect is -3.97%.
In the case of `N#Cc1cc(S(N)(=O)=O)ccc1N1CCc2c(Cl)cccc2C1` it was 17.4%; in that of `CC1CC(NS(=O)(=O)c2ccc(C(F)(F)F)nc2)C1` (stereo not given), 19.9%; in that of `CNCC(=O)NC1CC(C)(C)Cc2nc(C(C)(C)C)ncc21` (stereo not given), -7.88%.
With `CC(C)n1cc(CN(Cc2ccc(F)cc2)CC2CCCO2)cn1` (stereo not given), the Percent Effect came out at 5.24%.
In the case of `CN(Cc1cn(CC2CCNCC2)nn1)CC1CCCCO1` (stereo not given) it was 7.46%; in that of `CCN(Cc1nc(Cc2ccccc2)no1)C1CC1`, 9.85%.
Regarding `CC(C)[C@]1(O)CN(C(=O)C2(Cn3cccn3)CC2)C[C@H]1C`, the Percent Effect was -3.27%.
Turning to `O=C1NCCN2CCN(Cc3ccc(Cl)c(Cl)c3)CC12` (stereo not given), the Percent Effect was -0.338%.
To `CC(=O)Nn1ccc2c(nnc3c(-c4ccc(F)cc4)cnn32)c1=O` belongs 10.3%; to `O=C(NCc1ccc(Br)c(F)c1)Nc1cn[nH]c1`, -0.537%.
To `CC(C)C(C(=O)N(C)C)c1cccc(Cl)c1` (stereo not given) belongs 6.38%.
For `CNC(=O)COC(=O)c1ccn(-c2ccc(Cl)c(Cl)c2)n1`, the Percent Effect turned out to be 1.87%.
To `N#Cc1ccc(SCCC(=O)O)cc1` belongs 6.5%; to `CC(Oc1cccc(Cl)c1)C(=O)Nc1cnn(CC(=O)NC2CC2)c1` (stereo not given), 1.4%.
To `Cc1nsc(C(=O)NCCc2cccs2)n1` belongs 1.77%; to `CC(C)Oc1cccc(CN(C)C(=O)Nc2cccn(C)c2=O)c1`, -63%.
On to `CC(=O)Nc1ccc(CN2C[C@H]3CC[C@@H]2CN(c2ncccn2)C3)cc1`, for which the Percent Effect is 13%.
To `COc1ccc(S(=O)(=O)N2CCOC(C)(C(N)=O)C2)cc1` (stereo not given) belongs 15.5%; to `CCSCC(C)NCc1ccccc1-n1ccnc1` (stereo not given), 7.25%; to `CN(CCNC(=O)Nc1cnn(C)c1)Cc1ccc(F)cc1`, 0.603%.
In the case of `CC(C)(C)c1nc(CN2CCCC2c2nnc3ccccn23)no1` (stereo not given) it was 6.67%; in that of `c1cc(CNCc2ccc(-n3cncn3)nc2)cc(OC2CCCC2)c1`, 9.46%.
In the case of `Cc1cc(C(=O)N2CC[C@@]3(O)CCN(C(=O)N4CCCC4)C[C@H]3C2)no1`, the Percent Effect is 5.71%.
To `Cc1csc(C(=O)N2CC(S(=O)(=O)C3CCCCC3)C2)c1` belongs -2.28%; to `Cc1ccc(OCC2CCCN(c3cc(C(N)=O)ccn3)C2)cc1` (stereo not given), 2.7%.
To `CN(Cc1ccc(F)cc1)Cc1cc2c(cc1Br)OCCO2` belongs -2.13%; to `CN(C)C(CNC(=O)OCC(F)(F)F)c1ccsc1` (stereo not given), -1.15%; to `CSc1nccc(N2CCC(NCc3ccc4nsnc4c3)CC2)n1`, 2.27%.
To `CC(Cc1cccc(F)c1)C(=O)NS(=O)(=O)c1ccc2c(c1)OCCO2` (stereo not given) belongs 3.32%.
